Data: PubChem BioAssay AID1159580 (chemical genetic matrix, 2015)
“And” between values parts separate entries of the source, which are not always exact repeats. Equal entries are not always repeated. Among all 5,500 compounds or so, about 2,000 (36%) were called active. Another 18% or so got no clear call; they are omitted. Rule as the data show it: active = normalized growth mostly below about 0.91 (no sharp cut-off); inconclusive = no clear call, values can overlap the other calls; inactive = mostly above about 0.92. This is one part of the list.

Assay: chemical genetic growth profiling, strain panel (AID 1159580);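 also: tested at 20 µM; growth read once vehicle control cultures reached saturation at 30 °C; 1 = growth at the plate median or of vehicle wells; lower values mean less growth of the strain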
Settings: S. cerevisiae deletion strains, growth OD

Measured: normalized growth

CC(C(=O)O)c1ccc(C(=O)c2cccs2)cc1 (configuration not stated)
inactive: locus YAL021C, strain ccr4, active compounds read low 1.02 | locus YAL026C, strain drs2, active compounds read low 1.01 | locus YAL030W, strain snc1, active compounds read low 1 | locus YBL061C, strain skt5, active compounds read low 1 | locus YBR009C, strain hhf1, active compounds read low 1.01 | locus YBR021W, strain FUR4, active compounds read low 0.987 | locus YBR023C, strain chs3, active compounds read low 0.995 | locus YBR171W, strain sec66, active compounds read low 0.985 | locus YBR229C, strain ROT2, active compounds read low 1.01 | locus YBR231C, strain swc5, active compounds read low 1 | locus YBR279W, strain paf1, active compounds read low 0.996 | locus YCL011C, strain gbp2, active compounds read low 1.01 | locus YCL016C, strain dcc1, active compounds read low 0.998 | locus YCL029C, strain bik1, active compounds read low 1.01 | locus YCL061C, strain MRC1, active compounds read low 1.01 | locus YCL069W, strain vba3, active compounds read low 0.997 | locus YCR088W, strain abp1, active compounds read low 0.996 | locus YDL005C, strain med2, active compounds read low 0.995 | locus YDL035C, strain GPR1, active compounds read low 1.01 | locus YDL040C, strain nat1, active compounds read low 0.998 | locus YDL074C, strain BRE1, active compounds read low 1 | locus YDL101C, strain DUN1, active compounds read low 1.01 | locus YDL134C, strain PPH21, active compounds read low 1 | locus YDL185W, strain tfp1, active compounds read low 0.999 | locus YDL192W, strain arf1, active compounds read low 1.01 | locus YDR001C, strain nth1, active compounds read low 0.993 | locus YDR069C, strain doa4, active compounds read low 0.994 | locus YDR101C, strain arx1, active compounds read low 1 | locus YDR137W, strain rgp1, active compounds read low 0.963 | locus YDR159W, strain sac3, active compounds read low 0.991 | locus YDR162C, strain NBP2, active compounds read low 1.01 | locus YDR195W, strain ref2 0.976 | locus YDR297W, strain sur2, active compounds read low 0.999 | locus YDR318W, strain mcm21, active compounds read low 1.02 | locus YDR334W, strain swr1, active compounds read low 0.989 | locus YDR335W, strain msn5, active compounds read low 1.01 | locus YDR388W, active compounds read low 1.02 | locus YDR392W, strain spt3, active compounds read low 1.03 | locus YDR502C, strain sam2, active compounds read low 1.03 | locus YEL003W, strain gim4, active compounds read low 0.987 | locus YEL037C, strain rad23, active compounds read low 1 | locus YEL061C, strain CIN8 (second series), active compounds read low 1 | locus YEL061C, strain CIN8, active compounds read low 1 | locus YER015W, strain faa2, active compounds read low 0.989 | locus YER016W, strain bim1, active compounds read low 1.02 | locus YER110C, active compounds read low 1.02 | locus YER111C, strain swi4, active compounds read low 0.985 | locus YER155C, strain BEM2 (second series), active compounds read low 1 | locus YER155C, strain BEM2, active compounds read low 0.992 | locus YER167W, strain BCK2, active compounds read low 1 | locus YFR010W, strain ubp6, active compounds read low 0.991 | locus YGL078C, strain dbp3, active compounds read low 1.01 | locus YGL086W, strain mad1, active compounds read low 1 | locus YGL167C, strain pmr1, active compounds read low 0.994 | locus YGL173C, strain kem1, active compounds read low 0.993 | locus YGL227W, strain vid30, active compounds read low 0.99 | locus YGL240W, strain doc1, active compounds read low 1 | locus YGL248W, strain PDE1, active compounds read low 1.01 | locus YGL253W, strain hxk2, active compounds read low 1.01 | locus YGR135W, strain pre9, active compounds read low 1.01 | locus YGR252W, strain gcn5, active compounds read low 1 | locus YHR013C, strain ard1, active compounds read low 0.989 | locus YHR027C, strain rpn1, active compounds read low 1.01 | locus YHR030C, strain SLT2, active compounds read low 0.998 and 1 | locus YHR079C, strain IRE1 (second series), active compounds read low 1.01 | locus YHR079C, strain IRE1, active compounds read low 0.999 | locus YHR094C, strain hxt1, active compounds read low 1.01 | locus YHR129C, strain ARP1, active compounds read low 1 | locus YHR142W, strain chs7, active compounds read low 0.995 | locus YHR200W, strain rpn10, active compounds read low 1.01 | locus YIL066C, strain RNR3, active compounds read low 1.01 | locus YIL073C, strain SPO22, active compounds read low 1.07 | locus YIL125W, strain kgd1, active compounds read low 1.01 | locus YIR030C, strain dcg1, active compounds read low 1.01 | locus YJL092W, strain hpr5, active compounds read low 0.996 | locus YJL095W, strain BCK1 (second series), active compounds read low 1 | locus YJL095W, strain BCK1, active compounds read low 1 and 0.971 | locus YJL115W, strain asf1, active compounds read low 0.995 | locus YJL129C, strain trk1, active compounds read low 0.982 | locus YJL134W, strain LCB3, active compounds read low 1 | locus YJL154C, strain vps35, active compounds read low 0.99 | locus YJL164C, strain tpk1, active compounds read low 1.03 | locus YJL166W, strain qcr8, active compounds read low 0.99 | locus YJL168C, strain set2, active compounds read low 1.01 | locus YJL187C, strain SWE1 (second series), active compounds read low 1.01 | locus YJR043C, strain POL32, active compounds read low 0.982 | locus YJR066W, strain TOR1, active compounds read low 0.952
